In the library only some 3.2% were active in any assay of this set; here they are far more common.
Caspase-7 inhib: blocks human caspase-7 allosterically or competitively; actives 0.02% (n = 75,000); AID 889; recombinant caspase-7, Ac-DEVD-AFC fluorescence rate; Potency, µM (titrated, usually from 57.5 µM), without a hit: top-dose activity change, negative = inhibition, actives largely listed as inhibitors; active = well fitted inhibition curve with a large enough effect in the main read-out, with a control signal flat, not every such curve was filed as active; inconclusive = small, poorly fitted or top-dose-only effect, or a change in a side signal; also: % of control where 0% means no effect
ALOX15 inhib: blocks human 15-lipoxygenase activity; actives 1.4% (n = 74,000); purified 15hLO-1, xylenol orange hydroperoxide absorbance; P16050; Potency, µM (series often up to 57.1 µM), for inactives: top-dose activity change, negative = inhibition, usual class: inhibitors; also: % is scaled to controls: 0 for no effect and ±100 for the full control effect; nearly all actives have a fitted effect of over 55% in size
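Readout: Fe(III)-xylenol orange absorbance, 573-to-405 nm ratio as reaction progress. Enzyme 40 nM purified human 15hLO-1, substrate 50 uM arachidonic acid, 6 min RT after 15 min compound preincubation; Hepes pH 7.5 buffer with Triton X-100.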
Casp1 inh: blocks human caspase-1 allosterically or competitively; P29466; actives 0.03% (n = 75,000); Potency, µM (titrated, usually from 57.5 µM), inactives show top-dose activity change, negative = inhibition, most hits filed as inhibitors; AID 900; Caspase-1 enzyme, Ac-WEHD-AFC fluorogenic rate;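 also: plate controls were vehicle for no effect and no substrate for full effect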
Tau fil binding: tau filament binding | P10636 | recombinant tau filaments, thioflavin S fluorescence, 15 h; filaments grown with octadecylsulfate alongside compound | Potency, µM (top dose mostly 57.1 µM), for inactives: at the top dose activity change, negative = inhibition | actives 2% (n = 71,000) | AID 596;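 also: % is scaled to controls: 0 for no effect and ±100 for the full control effect; actives lower thioflavin S fluorescence by blocking filaments or displacing dye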
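Assay mix: 1 uM His-tagged tau, 30 uM sodium octadecylsulfate, thioflavine S dye in HEPES/NaCl/DTT buffer. Compound is added prior to the inducer. Fluorescence after 15 h at 37 C.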
DNA Pol III inh: blocks replication by bacterial DNA polymerase III holoenzyme; reconstituted DNA polymerase III holoenzyme replication, biochemical; Potency, µM (titrated, usually from 57.1 µM), inactives show at the highest dose activity change, negative = inhibition; actives 0.25% (n = 71,000); also: % is scaled to controls: 0 for no effect and ±100 for the full control effect
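Reconstituted *E. coli* holoenzyme (0.35 nM Pol III, 1 nM beta, 154 nM SSB, 2 nM primase) was preincubated with compound for 15 min at RT. Synthesis on 1.4 nM ssM13Gori ran 35 min, then was stopped with PicoGreen/EDTA and read as dsDNA fluorescence.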
The depositor's hits bear a star; i = inactive; ? = inconclusive; . = no result given; [ ] = another dose, or the depositor's remark. Unless noted, calls follow the shape of the dose curve; as a rule, active = well fitted curve in the direction sought with a large enough effect; inconclusive = small, poorly fitted or top-dose-only effect, or another doubt; inactive = no such curve, though single readings can be large; an effect the other way counts as inactive or inconclusive. Potency is read from the fitted curve at half-maximal effect.

SMILES | Caspase-7 inhib | ALOX15 inhib | Casp1 inh | Tau fil binding | DNA Pol III inh
CC(=O)c1ccc2c(c1)N(CCCN1CCC(CCO)CC1)c1ccccc1S2 | 2%[25.7 µM] | 8%[25.6 µM] | -1%[25.7 µM] | 4µM* | -3%[25.6 µM]
COc1cccc([C@@H]2Oc3ccc(OC)cc3/C(=N/O[C@@H](C)c3cc(-c4c(C)cc(C)cc4C)no3)[C@@H]2O)c1 | 0%[11.5 µM] | -4%[11.4 µM] | 0%[11.5 µM] | . | .
CCOc1ccccc1OCC(=O)Nc1ccc(N2CCCCC2)cc1 | 1% | -5% | 2% | 25µM* | -1%
CCc1nc2oc3ccccc3c(=O)c2c(=O)n1CCOC | -1% | 3% | 0% | -15% | 10%
CCCS(=O)(=O)O | 0%[11.5 µM] | 3%[11.4 µM] | 4%[11.5 µM] | -6%[11.4 µM] | -4%[11.4 µM]
OC[C@@H]1O[C@@H](n2cnc3c(Nc4ccccc4)ncnc32)[C@@H](O)[C@H]1O | 0% | -3% | 4% | 5% | -2%
CCN(CC)CC[n+]1ccc2c(C)c3[nH]c4ccccc4c3c(C)c2c1 | -9%[11.5 µM] | -12%[11.4 µM] | -5%[11.5 µM] | 119%[11.4 µM] | 4µM*
CCN(Cc1cc2ccccc2[nH]c1=O)S(=O)(=O)c1ccccc1 | -2% | ? | 0% | 13µM* | -3%
COc1cccc2cc(C(=O)C3=C(O)C(=O)N(Cc4ccco4)C3c3cccnc3)oc12 (stereo unspecified) | -5% | 8% | -2% | -10% | -9%
CN1CCN(c2nc3ccccc3nc2C(C#N)C(=O)OC2CCCCC2)CC1 (stereo unspecified) | -3% | -8% | -7% | 0.63µM* | 4%
Cc1onc(-c2ccccc2)c1C(=O)Nc1ccc2c(c1)OCO2 | -5% | 0% | -2% | 16µM* | -7%
CCN(CC)CCCC(C)n1c(-c2ccccc2)nc2c(NCCO)nc(C)nc21 (stereo unspecified) | -1% | -16% | -3% | -12% | -5%
Cc1ccc2nc(NC(=O)CN(C)S(=O)(=O)c3cccc4nsnc34)sc2c1 | 0% | 0% | 0% | 16µM* | 0%
Oc1ccc2ccccc2c1Cc1c(O)ccc2ccccc12 | 0%[11.5 µM] | -17%[11.4 µM] | -10%[11.5 µM] | -3%[11.4 µM] | -11%[11.4 µM]
COc1ccc(CCNC2=NCCS2)cc1 | -1% | -4% | 2% | 2% | -4%
Cc1nn(-c2ccc(S(=O)(=O)O)cc2)c(O)c1N=Nc1ccc(-c2ccc(N=Nc3ccc4c(S(=O)(=O)O)cc(S(=O)(=O)O)c(N)c4c3O)c(O)c2)cc1O.[Cu].[Cu] | 2%[11.5 µM] | 4µM* | -2%[11.5 µM] | -22%[11.4 µM] | 1.3µM*
O=C(Nc1ccccc1)N1CC=C(c2ccccc2)CC1 | -4% | 25µM* | -1% | ? | -4%
Cn1c(=O)oc2cc(S(=O)(=O)NCCC(=O)N3CCc4ccccc43)ccc21 | 0% | -2% | 1% | 16µM* | -8%
O=S(=O)(c1cccc2nsnc12)N1CCCC1 | 0% | 0% | -1% | -10% | -5%
CN(C)Cc1ccccc1-c1nc(NC2CCNCC2)c2ccccc2n1 | -3% | 24% | -3% | 27% | 25µM*
Cc1ccc(-c2cc(C(=O)NCc3ccco3)c3ccccc3n2)o1 | 1% | ? | 1% | -6% | -13%
CCSc1ccccc1C(=O)Nc1cc(C)on1 | 2% | 13µM* | -2% | -4% | -2%
CNC(=O)[C@H](C)[C@H]1C[C@]1(C)[C@H](NC(=O)OCc1ccccc1)c1ccccc1 | -1% | . | -2% | 5% | -3%
O=C1CCC[C@H]2OC12[C@@H](O)CCc1ccccc1 (stereo partly specified) | -2%[11.5 µM] | 2%[11.4 µM] | -1%[11.5 µM] | . | .
CC(C)c1ccc(Cn2ccc3c4c(N)nc(NC5CC5)nc4ccc32)cc1 | -1% | 7.9µM* | 1% | i | -6%
SMILES | Caspase-7 inhib | ALOX15 inhib | Casp1 inh | Tau fil binding | DNA Pol III inh
CC1CCC2C(=O)OC(CO)CN2C1c1ccc(Br)cc1 (stereo unspecified) | 0%[11.5 µM] | -1%[11.4 µM] | -1%[11.5 µM] | . | .
COc1ccc(OC)c(N=c2oc3c(OC)cccc3cc2C(=O)NCc2ccco2)c1 | 0% | 1% | 0% | 0.79µM* | -2%
COC(=O)CC1Oc2cc3oc4c5ccccc5oc(=O)c4c3cc2O1 (stereo unspecified) | 0% | . | 1% | . | .
CCOC(=O)CSc1nc2ccc(N3CCOCC3)cc2c(=O)n1Cc1ccc2c(c1)OCO2 | ? | 20µM* | . | -27% | -14%
Cc1ccc(C)c2nc(N3CCCC3)c(C#N)cc12 | ? | 13µM* | . | 18% | -7%
c1ccc(-c2ccc(N3CCCC4(CCNCC4)C3)cc2)cc1 | -3% | -17% | -5% | 3.2µM* | -5%
Cc1cc2c(nc1C)CCCCN2C[C@H](C)O/N=C1/[C@H]2O[C@@H]2[C@@H](O)[C@H]2[C@H]1CCn1c(=O)n(-c3ccccc3)c(=O)n12 | -6%[11.5 µM] | 3%[11.4 µM] | 0%[11.5 µM] | . | .
CCOc1cc(CNc2ccc3[nH]c(=O)[nH]c3c2)ccc1OCC(=O)NC(C)(C)C | -16% | -20% | ? | ? | -14%
CCCOc1ccc(C(=O)Nc2ccc(N3CCN(C(C)=O)CC3)cc2)cc1 | 1% | -6% | 0% | ? | -7%
CCOc1ccc2c(c1)C(C)=CC(C)(C)N2 | -12% | 25µM* | -8% | -7% | 3%
CCC(=O)N1c2ccccc2-c2nnc(SC)nc2OC1c1ccc(N(C)C)cc1 (stereo unspecified) | ? | 2% | -3% | 25µM* | -1%
O=C(Nc1nc(-c2ccccc2)ns1)c1cccs1 | 2% | -2% | -2% | -9% | -10%
CCN1C(=O)/C(=C/N(C)c2ccccc2)OC1=S | -1% | 7.9µM* | -1% | 17% | 0%
N#CC1=C(N)N2C(=C(C#N)C13CCCCC3)SC1CCCCC12O (stereo unspecified) | 0% | 20µM* | -3% | 16% | -3%
CN1CCN(C(=O)CSc2nc(-c3cccs3)cc(-c3cccs3)c2C#N)CC1 | -9% | 16µM* | -7% | 7.9µM* | -14%
O=C(C1=C(O)C(=O)N(Cc2ccco2)C1c1cccnc1)c1cc2ccccc2o1 (stereo unspecified) | 2% | 16µM* | 0% | 153% | -8%
O=C(O)CC12C[C@H]3C[C@@H](CC(O)(C3)C1)C2 | -1%[11.5 µM] | -5%[11.4 µM] | 2%[11.5 µM] | -5%[11.4 µM] | -4%[11.4 µM]
O=[N+]([O-])c1ccc2c(N=Nc3ccc4ccccc4c3O)c(O)cc(S(=O)(=O)O)c2c1 | -9%[11.5 µM] | 3.2µM* | -3%[11.5 µM] | 3.2µM* | -19%[11.4 µM]
CCc1cccc2nc3c(c([Si](CC)(CC)CC)c12)Cn1c-3cccc1=O | ? | . | . | 20µM* | 1%
c1ccc2cc(C3=NCCN3)ncc2c1 | 1% | -20%[25.6 µM] | 0% | ? | 2%
c1ccc(-c2cc(N3CCOCC3)nc(-c3ccccc3)n2)cc1 | -3% | -1% | -3% | 3% | -1%
O=[N+]([O-])c1ccc(CSCc2ccc(Cl)cc2)cc1 | -1%[11.5 µM] | -7%[11.4 µM] | -1%[11.5 µM] | -9%[11.4 µM] | 3%[11.4 µM]
c1ccc(-c2ccc(N3CC[C@@]4(CCCNC4)C3)cc2)cc1 | -1% | -25% | -1% | -2% | 1%
CN1/C(=C/C(=O)c2nc(S(C)(=O)=O)ncc2Cl)C(C)(C)c2ccccc21 | -14% | -15% | -12% | 10µM* | 1%

From PubChem
